Bioassay records: PubChem, several laboratories
PKD1 kinase inh = PKD1 (human) kinase inhibition. inhibition, % (no concentration beside the values). Q15139. 0.056% of 200,000 active. PKD1 kinase fluorescence polarization assay; in the data active means inhibition above about 50%
Redox H2O2 prof = compounds producing H2O2 with reducing agent – biochemical, NIH compound library profiling, artefact control for MLSCN library redox annotation, primary screen. 0.03% of 200,000 active. AID 878. activation, % at 10 µM. DTT-dependent redox cycling H2O2, phenol red/HRP absorbance; 100% = 100 µM peroxide control, 0% = buffer;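 active means activation of at least 50% relative to the plate's high and low controls in the primary single-dose screen; inactive means activation below 50%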;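 further: compound incubated with DTT at 0.8 mM final as the reducing agent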
PERK inh = blocks human PERK kinase; CHO PERK-DD fusion, SEAP luminescence translation reporter; 0.17% of 220,000 active; inhibition, % at 5.6 µM; Q9NZJ5;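 active means inhibition above the mean inhibition of all tested compounds plus 3 SD, set separately per screening campaign, cut at about 2.9% in these data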;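 further: PERK kinase domain activated by AP20187 dimerizer at 100 nM; 0% = DMSO with dimerizer and 100% = rapamycin at 8.4 µM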
Target sequence (Q9NZJ5 whole entry, looked up, the tested form may be a part): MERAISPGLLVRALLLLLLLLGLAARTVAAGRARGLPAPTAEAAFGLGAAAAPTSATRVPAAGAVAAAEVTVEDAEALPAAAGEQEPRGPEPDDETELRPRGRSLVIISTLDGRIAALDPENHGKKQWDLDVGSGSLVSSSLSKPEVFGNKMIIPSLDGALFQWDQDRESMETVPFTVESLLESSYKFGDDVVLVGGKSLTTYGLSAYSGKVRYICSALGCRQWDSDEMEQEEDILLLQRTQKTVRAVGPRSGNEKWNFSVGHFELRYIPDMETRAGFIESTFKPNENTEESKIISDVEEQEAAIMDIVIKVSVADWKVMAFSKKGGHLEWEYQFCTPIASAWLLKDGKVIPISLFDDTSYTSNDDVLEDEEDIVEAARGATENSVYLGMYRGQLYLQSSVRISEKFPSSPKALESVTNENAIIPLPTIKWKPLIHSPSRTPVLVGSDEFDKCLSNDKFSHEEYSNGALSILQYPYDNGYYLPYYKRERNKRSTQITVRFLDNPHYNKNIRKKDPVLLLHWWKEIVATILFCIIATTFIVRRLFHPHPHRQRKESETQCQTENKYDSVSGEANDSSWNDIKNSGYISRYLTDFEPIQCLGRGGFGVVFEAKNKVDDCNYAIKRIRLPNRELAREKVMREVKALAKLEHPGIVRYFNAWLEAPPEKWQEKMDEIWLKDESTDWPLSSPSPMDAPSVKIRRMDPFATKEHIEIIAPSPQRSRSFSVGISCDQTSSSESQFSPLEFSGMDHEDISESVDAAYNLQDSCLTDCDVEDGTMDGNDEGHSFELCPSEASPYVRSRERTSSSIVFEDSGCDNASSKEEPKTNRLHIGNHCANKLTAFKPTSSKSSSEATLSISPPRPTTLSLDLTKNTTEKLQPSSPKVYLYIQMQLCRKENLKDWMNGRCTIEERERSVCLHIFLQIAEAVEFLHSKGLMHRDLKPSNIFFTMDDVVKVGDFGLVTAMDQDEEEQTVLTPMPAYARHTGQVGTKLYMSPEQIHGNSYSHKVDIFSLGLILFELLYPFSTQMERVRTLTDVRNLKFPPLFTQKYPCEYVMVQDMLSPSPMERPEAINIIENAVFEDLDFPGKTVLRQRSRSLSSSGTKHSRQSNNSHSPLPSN
L929 necroptosis = blocks zVAD induced death of L929 cells | AID 1377 | 0.38% of 220,000 active | L929 zVAD necroptosis rescue, ATP luminescence, 24 h; with zVAD 60 µM | viability rescue, % at 10 µM;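 active means activation, scaled between plate controls, above about 75%, limit read from the data; inactive means activation under that limit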;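 further: 0% = zVAD with DMSO and 100% = DMSO alone without zVAD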
WT yeast gro inh = growth inhibition of WT yeast, mitochondrial fusion screen; mitochondrial fusion phenotypic screen, WT strain; inhibition, % at 10 µM; 2.1% of 190,000 active; AID 1362; in the data active means inhibition above about 58%; tested in S. cerevisiae
TNF necrop inh = blocks TNF-alpha induced death of Jurkat FADD-/- cells. activation (protection from cell death), % at 10 µM. AID 463075. Jurkat FADD-/- TNF necroptosis rescue, ATP luminescence, 24 h; 0 = TNF only, 100 = no-TNF cells. 0.068% of 220,000 active;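 active means activation, meaning protection from cell death, of at least 50% relative to plate controls; inactive means activation below 50%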;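 further: necroptosis triggered by 40 ng/mL TNF-alpha added together with compound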
zVAD necrop conf = confirmed blocker of zVAD induced death in L929 cells; shares compounds with L929 necroptosis; L929 zVAD-induced necroptosis rescue, ATP luminescence, 24 h; activation (protection from necroptosis), % at 10 µM; 16% of 760 active; AID 463117;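 active means mean protection from necroptosis of at least 50% over duplicate tests; inactive means mean protection below 50%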;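 further: 0% = cells with zVAD alone and 100% = vehicle cells without zVAD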
Active calls of the source: *; . = not tested or not shown. An excerpt weighted towards active compounds, which were near 2.4% of everything screened.

SMILES	PKD1 kinase inh	Redox H2O2 prof	PERK inh	L929 necroptosis	WT yeast gro inh	TNF necrop inh	zVAD necrop conf
COc1cc(-c2nnc(SCc3ccccc3Cl)o2)cc(OC)c1OC	-2.0	0.6	-1.3	-0.3	55.9	-3.4	.
COc1cc([N+](=O)[O-])ccc1NC(=O)COC(=O)c1ccc(NC(N)=O)cc1	.	.	0.3	78.4*	.	2.6	38.7
CC(C)(C)c1nc(NC(=O)Nc2ccccc2)sc1Br	-1.4	-0.2	2.0	83.5*	59.2*	-0.5	3.1
Brc1ccc(/C=N/Nc2ccccn2)cc1	-7.9	-0.2	0.0	77.9*	16.8	15.5	3.8
CCCC(=O)NCCc1nc2cc([N+](=O)[O-])ccc2n1C	-7.5	-0.6	-0.2	-0.2	-0.8	1.4	.
CC(=O)Nc1ccc(-c2csc(Nc3cc(C)ccn3)n2)cc1	-5.0	-0.4	0.9	9.2	37.9	-1.0	.
Cc1nc2ncccn2c1-c1csc(Nc2ccc(O)cc2)n1	-3.6	-2.0	1.4	88.1*	6.5	-9.3	0.6
S=C(NCCSCc1ccc(Cl)c(Cl)c1)Nc1ccccc1	8.6	1.6	0.0	-0.3	.	-6.2	.
O=C(Nc1ccccc1N1CCCC1)c1cc2ccccc2o1	-4.7	3.2	-1.1	0.5	36.6	-1.3	.
O=S(=O)(Nc1cccc2ncccc12)c1cccs1	1.8	-0.2	-1.1	79.3*	59.2*	5.0	39.8
CCN1C(=O)/C(=C2/Sc3ccccc3N2CC)S/C1=N\c1ncn[nH]1	6.2	0.5	-0.3	81.9*	4.8	-3.2	4.5
O=C(NC(=S)Nc1cccc(NC(=O)c2ccc(Cl)cc2Cl)c1)c1cccs1	-1.7	0.4	0.2	77.3*	28.7	-0.7	34.5
COc1ccc(S(=O)(=O)N2C(=O)/C(=C3\SC(N)=NC3=O)c3ccccc32)cc1	.	.	1.0	0.8	.	-4.3	.
CCOC(=O)c1ccc(NC(=O)Nc2ccn(C)n2)cc1	-13.6	2.9	1.4	86.3*	-3.2	1.0	40.3
Cc1cc(N/N=C/c2ccc(Cl)cc2)nc(NCc2ccccc2)n1	2.2	0.7	-0.6	4.7	96.3	5.3	.
CN(Cc1ccc2nonc2c1)Cc1nc(CC2CC2)no1	1.2	1.7	1.1	-0.7	5.3	0.9	.
C/C(=N\Nc1nc2ccccc2[nH]1)c1ccc2c(c1)OCO2	3.7	-4.1	-0.6	3.7	16.3	3.7	.
Cc1ccc(CSc2nnc(CNc3ccc(F)cc3)o2)cc1	-1.7	-2.1	1.5	5.5	-2.1	15.2	.
O=C(CSC1=NCCN1)NC12CC3CC(CC(C3)C1)C2	-1.6	1.3	0.7	85.1*	-12.5	-7.7	2.5
O=C(/C=C/c1ccc2ccccc2n1)N1CCN(S(=O)(=O)c2ccccc2F)CC1	.	.	-2.4	83.7*	.	1.8	4.7
COc1ccccc1OCC(O)CNCc1ccc2c(c1)OCO2 (stereo not drawn)	.	.	0.2	-0.2	.	2.1	.
CC(C)c1ccc(C(=O)NC(=S)Nc2ccc3[nH]c(=O)[nH]c3c2)cc1	.	.	1.0	80.7*	.	-6.3	27.9
Cc1cc(C)c(C)c(S(=O)(=O)NCc2ccc(C(=O)N3CCCCC3)cc2)c1C	2.7	-0.2	-1.7	0.3	-8.1	0.9	.
O=CNC(n1cnc2c(N3CCOCC3)ncnc21)C(Cl)(Cl)Cl (stereo not drawn)	.	.	0.9	0.6	.	4.8	.
CN1CCN(c2ccc(NC(=O)c3cccs3)cc2)CC1	-3.4	-0.2	0.0	2.1	2.8	0.6	.
SMILES	PKD1 kinase inh	Redox H2O2 prof	PERK inh	L929 necroptosis	WT yeast gro inh	TNF necrop inh	zVAD necrop conf
Cc1ccc(NC(=O)n2ccc(-c3ccc(-n4ccnc4)cc3)n2)cc1	5.9	-0.8	0.7	82.1*	-7.8	14.2	49.8
CC(C)(C)NC(=S)NC1CC1	.	.	0.6	0.9	.	-0.1	.
Cc1noc(C)c1/C=N/Nc1ccccn1	2.3	10.2	0.8	82.0*	-14.9	44.7	73.2*
COc1ccc(Cn2nnnc2C(c2ccc(N(C)C)cc2)N2CCC(C(N)=O)CC2)cc1 (stereo not drawn)	-2.1	-1.5	0.0	1.9	-6.3	1.3	.
CN(c1cccc(NC(=O)CSc2ccc(Cl)cc2)c1)S(C)(=O)=O	-6.2	0.1	-0.4	75.3*	-6.3	-7.3	2.8
COc1ccc(Br)cc1/C=C\C(=O)NCc1cccnc1	4.7	-0.1	-0.1	2.8	-6.2	0.9	.
CCC(=O)N1CCc2cc(S(=O)(=O)CCC(=O)Nc3cccc(C)n3)ccc21	-2.5	0.0	-0.3	3.7	13.8	0.0	.
COCCCNC(=O)CCC(=O)NNc1nc2ccccc2c2nc(C)nn12	-4.5	0.1	1.8	1.0	3.1	-0.1	.
CC(/C=N/Nc1nc(C)cc(=O)[nH]1)=C\c1ccccc1	-2.3	0.6	1.3	2.5	11.1	2.9	.
NS(=O)(=O)c1cccc(NC(=O)Nc2ccc(Cl)cc2)c1	.	.	0.7	75.1*	.	1.2	3.4
O=C(CSc1nnnn1-c1ccc2c(c1)OCCO2)Nc1nc2c(s1)CCCC2	1.2	2.7	-0.2	83.6*	12.6	1.6	73.6*
CC(C)(C)C1CCc2nc(NC(=O)Cc3cn4ccsc4n3)sc2C1 (stereo not drawn)	-10.1	-2.2	0.5	76.1*	17.7	3.6	23.3
Cc1cnn(C(=S)NCCc2ccccc2)c1	-2.4	0.6	1.1	-0.7	5.4	-0.9	.
N/C(=N\NC(=O)Nc1ccc(Cl)cc1)c1ccccn1	.	.	0.8	81.1*	.	0.9	2.9
COc1ccc(OCC(=O)N/N=C(\C)c2ccc(-n3ccnc3)cc2)cc1	0.1	0.0	1.2	0.5	-11.7	1.9	.
C=C(C)COc1ccc(-c2[nH]ncc2-c2ccc(OC)cc2)c(O)c1	.	.	0.4	2.1	.	2.0	.
Cc1cc(C)c2c(n1)sc1c(-c3ccccc3)c(C#N)c(N)nc12	-2.3	0.1	0.6	0.9	-3.6	0.3	.
O=C1N=C2N(CCN3CCCCC3)c3ccccc3N2/C1=C\c1ccc([N+](=O)[O-])o1	-7.8	9.5	0.1	75.4*	2.9	-14.4	0.5
Cc1ccc(CC2SC(N)=NC2=O)cc1 (stereo not drawn)	-4.9	-0.2	-0.8	83.4*	-9.3	2.7	2.7
Oc1ccc(-c2csc(Nc3ncccn3)n2)cc1	-6.9	2.5	0.1	77.8*	0.4	15.6	75.3*
CCCN1C(=O)/C(=C/c2ccc(C)s2)NC1=S	6.4	0.5	0.8	91.7*	7.3	29.8	86.5*
CN1CCN(c2ccc(-c3ccnn3C(=O)Nc3ccccc3)cc2)CC1	8.7	0.0	0.0	83.6*	16.2	8.6	29.5
Cc1cc(C)c(NC(N)=S)c(C)c1	.	.	0.7	-1.1	.	0.1	.
CN(CC(=O)Nc1ccc(F)c(F)c1F)c1cnccn1	2.5	1.4	-0.2	0.2	0.3	-0.6	.
